PubChem BioAssay AID1159577 (Broad Institute, 2015)
Hit rate of the full screen: of about 1,300 compounds, about 240 (18%) were called active. Roughly 8% stayed inconclusive and do not appear here. The list is a sample of the results. Measured potencies and affinities stand elsewhere. Values without a mark were called inactive. The rule behind the calls is not given here.

assay: HepG2 cell cytotoxicity, dose response, cytotoxicity control, cherry-picked samples (AID 1159577); settings: HepG2 cytotoxicity counterscreen, plate reader; series mostly up to 19.5 µM; activity change, negative = cytotoxicity: at the top concentration;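 note: 0% = neutral control wells and -100% = positive control wells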

Structure (SMILES) | activity change, negative = cytotoxicity
C[C@@H]1CN([C@@H](C)CO)C(=O)c2cccc(NC(=O)Nc3ccccc3)c2O[C@@H]1CN(C)C(=O)Nc1ccc(F)cc1 | 11.6%
COc1ccc2c3c(n(C)c2c1)[C@@H](CO)N(C(=O)c1ccc(F)cc1)CC31CN(CC2CCOCC2)C1 | -6.16%
CCCN1C[C@@H](C)[C@H](OC)CN(C)C(=O)c2ccc(NC(=O)c3cccc(F)c3)cc2OC[C@H]1C | 9.31%
COc1ccc2c3c(n(C)c2c1)[C@H](CO)N(Cc1ccccc1F)CC31CCN(CC2CC2)CC1 | -24.4%
COc1ccc2c3c(n(C)c2c1)[C@@H](CO)N(C(=O)c1ccccc1)CC31CCN(C(=O)c2ccccc2)CC1 | 6.24%
COc1ccc2c3c(n(C)c2c1)[C@@H](CO)N(Cc1ccccc1F)CC31CCN(CC2CC2)CC1 | -22.2%
CCC(=O)N1CCC2(CC1)CN(Cc1cccc(Cl)c1)[C@H](CO)c1c2c2ccc(OC)cc2n1C | -4.12%
COc1ccc2c3c(n(C)c2c1)[C@@H](CO)N(CC1CCCCC1)CC31CCN(Cc2nccs2)CC1 | 9.04%
COc1ccc2c3c(n(C)c2c1)[C@@H](CO)N(Cc1ccc(Cl)cc1)CC31CCN(CC2CC2)CC1 | -10.4%
COc1ccc2c3c(n(C)c2c1)[C@H](CO)N(Cc1ccncc1)CC31CCN(C(=O)Cc2ccncc2)CC1 | 9.18% [at 18 µM]
COc1ccc2c3c(n(C)c2c1)[C@H](CO)N(C(=O)c1ccccc1)CC31CCN(C(=O)c2ccccc2)CC1 | 28.5%
COc1ccc(-c2ccccc2[C@H]2[C@@H](CO)N(C(=O)C3CCOCC3)[C@H]2C#N)cc1 | 10.6%
COc1ccc2c3c(n(C)c2c1)[C@H](CO)N(Cc1cccnc1)CC31CN(C(=O)NC(C)C)C1 | -0.752%
CC(C)(C)[S@](=O)N1Cc2cc(C(=O)NCCN3CCCCC3)nc(-c3cccc(-c4cccc(C#N)c4)c3)c2[C@@H]1CCO | 2.26%
C[C@@H]1CN([C@@H](C)CO)S(=O)(=O)c2ccc(C#Cc3ccncc3)cc2O[C@H]1CN(C)S(=O)(=O)c1ccc(F)cc1 | -11%
OC[C@H]1CC[C@@H]2O[C@H](CCc3ccc(C#CCc4ccccc4)cc3)[C@@H](n3cc(-c4ccccc4)nn3)C[C@@H]2O1 | 12.9%
O=C(C1CCCC1)N1CC[C@@H]2[C@H]1c1cc(C3=CCCCC3)ccc1N[C@@H]2CO | 6.34%
Cc1ccc(S(=O)(=O)N(C)C[C@@H]2OCc3ccccc3-c3c(n(C)c4ccccc34)C(=O)N([C@@H](C)CO)C[C@@H]2C)cc1 | -18.7%
COc1ccc(S(=O)(=O)N[C@@H]2CC[C@H](CCn3cc(-c4ccccc4F)nn3)O[C@@H]2CO)cc1 | -8.13%
CCCc1cn([C@H]2C[C@@H]3O[C@H](CO)CC[C@@H]3O[C@@H]2CCc2ccc(-c3ccc(OC)cc3)cc2)nn1 | 15.6%
COc1cccc(-c2cn(CC[C@@H]3CC[C@H](NS(=O)(=O)c4ccccc4Cl)[C@H](CO)O3)nn2)c1 | -6.11%
CCCc1cn([C@H]2C[C@@H]3O[C@@H](CO)CC[C@@H]3O[C@@H]2CCc2ccc(-c3ccc(OC)cc3)cc2)nn1 | 3.71%

Structure (SMILES) | activity change, negative = cytotoxicity
CCC(=O)N1C[C@H](C)[C@H](OC)CN(C)C(=O)c2cc(NC(=O)Nc3cccc(F)c3)ccc2OC[C@@H]1C | 22.1%
O=C(Nc1cccc(F)c1)N[C@@H]1CC[C@H](CCNS(=O)(=O)c2cccc(Cl)c2)O[C@H]1CO | -6.07%
C[C@H]1CN([C@@H](C)CO)C(=O)c2c(c3ccccc3n2C)-c2ccccc2CO[C@H]1CN(C)S(=O)(=O)c1ccccc1C#N | -3.86%
COc1ccc(C#Cc2ccc3c(c2)[C@@H]2[C@@H](CCN2C(=O)C2CCC2)[C@H](CO)N3)cc1 | -13.7%
O=C(Nc1ccccc1F)N1CCCCN2[C@@H](CO)[C@H](c3ccc(C#Cc4cccnc4)cc3)[C@@H]2C1 | 8.61%
CN1CCCCN2[C@@H](CO)[C@@H](c3ccc(-c4cccnc4)cc3)[C@@H]2C1 | 2.85%
O=C(Nc1ccccc1F)N1CCCCN2[C@H](CO)[C@H](c3ccc(C#Cc4cccnc4)cc3)[C@@H]2C1 | 4.47%
COCC(=O)Nc1ccc2c(c1)C(=O)N(C)C[C@@H](OC)[C@H](C)CN(CC1CCCCC1)[C@@H](C)CO2 | -4.53%
CCCN1C[C@H](C)[C@@H](OC)CN(C)C(=O)c2cc(NC(=O)Nc3cccc(F)c3)ccc2OC[C@H]1C | 7.72%
CCC(=O)N[C@H]1C=C[C@H](CC(=O)NCC2CCCCC2)O[C@@H]1CO | 5.5%
CCC(=O)N1CCC2(CC1)CN(Cc1ccc3c(c1)OCO3)[C@@H](CO)c1c2c2ccc(OC)cc2n1C | 12.7%
COc1ccc2c3c([nH]c2c1)[C@H](CO)N(Cc1cccc(F)c1)CC31CCN(Cc2ccccn2)CC1 | -28%
CCCC(=O)Nc1ccc2c(c1)OC[C@@H](C)N(Cc1cc(-c3ccccc3)on1)C[C@@H](C)[C@H](OC)CN(C)C2=O | -15.5% [at 21 µM]
CCCC(=O)N1CC2(C1)CN(S(=O)(=O)c1ccc(C)cc1)[C@@H](CO)c1[nH]c3cc(OC)ccc3c12 | -15.7%
COc1cccc(-c2ccc([C@H]3[C@H](CO)N4CCCCN(CC5CC5)C[C@@H]34)cc2)c1 | -8.37%
COc1cccc(S(=O)(=O)N(C)C[C@@H]2OCc3ccccc3-c3c(n(C)c4ccccc34)C(=O)N([C@H](C)CO)C[C@@H]2C)c1 | -11.8%
COc1ccc2c3c(n(C)c2c1)[C@H](CO)N(C(=O)Nc1ccc(F)cc1)CC31CCN(C(=O)c2cccnc2)CC1 | -6.19%
CCCC(=O)Nc1ccc2c(c1)OC[C@@H](C)N(Cc1ccc(F)cc1)C[C@@H](C)[C@H](OC)CN(C)C2=O | 4.46%
CC=Cc1ccc2n(c1=O)C[C@H]1[C@H](CO)[C@@H](C(=O)N3CCC(Cc4ccccc4)CC3)N(CCC)[C@@H]21 (mixture of isomers) | -3.03%
C[C@H](CO)N1C[C@H](C)[C@H](CN(C)S(=O)(=O)c2ccc(F)cc2)OCc2ccccc2-c2c(n(C)c3ccccc23)C1=O | 9.68%
Cc1ccc(-c2ccccc2[C@H]2[C@@H](C#N)N(C(=O)c3cccc(F)c3)[C@H]2CO)cc1 | -17.6%
C[C@H]1CN([C@@H](C)CO)C(=O)c2c(c3ccccc3n2C)-c2ccccc2CO[C@@H]1CN(C)S(=O)(=O)c1cccc(F)c1 | 15.1% [at 21 µM]
